mHTT-CaM PPI inh: mutant huntingtin-calmodulin interaction inhibitors – biochemical, AlphaScreen, primary screen; AlphaScreen His-mHTT/GST-CaM binding, luminescence; inhibition, % at 15 µM; 190,000 compounds, 3.6% hits; AID 1671202, 2021;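 note: 0% = both proteins with DMSO and 100% = one protein alone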
Pf apPOL inh: Pf-apPOL inhibitors, biochemical, fluorescence; Plasmodium falciparum apicoplast DNA polymerase (apPOL); AID 1794808, 2022; inhibition, % at 10 µM; Recombinant Pf-apPOL, molecular beacon fluorescence, 1.5 h; 210,000 compounds, 0.25% hits
The depositor's hits bear a star; i = inactive; x = not tested or not shown. The list is not random: actives were taken first. Their share in the collection is about 3.5%. Cut-off read from the data, not from the text of the source: active = inhibition above about 50%; inactive = the rest.

SMILES | mHTT-CaM PPI inh | Pf apPOL inh
O=C1NN(c2ccc(Cl)c(Cl)c2)C(=O)/C1=C/c1ccccc1 | 96.0* | -2.7
Cc1ccc(C)c(N2C=C(C#N)S(=O)(=O)c3ccc(F)cc32)c1 | -8.5 | -0.4
Cc1ccc2[nH]c3c(c2c1)CCCC3NCc1ccc(F)cc1 (centres undefined) | 57.0* | 15.8
CCCOc1ccccc1C=NNC(=S)Nc1ccc(C)c(C)c1 | x | -4.0
COc1ccc(Cc2nnc(NC(=O)Nc3cccc(C(F)(F)F)c3)o2)cc1 | 3.3 | -10.1
N/C(=N\OC(=O)c1cccc(F)c1)c1ccncc1 | i | -5.6
CS(=O)(=O)Nc1cccc2cccnc12 | 47.0 | -3.5
COCCNC(=O)CC1CCN(C(=O)C2CCCCC2)CC1 | -6.1 | -3.9
Clc1cccc(CNc2cc3c(cc2Br)OCCO3)c1 | 88.0* | -3.8
CCN1CCN(c2ncc3c(n2)CCN(Cc2cccc(Cl)c2)C3)CC1 | 78.3* | 1.2
COc1ccccc1N=Cc1c(C)[nH]n(-c2ccccc2)c1=O | 41.0 | -5.1
O=C(NC1CCCC1)C1CC(=O)N(CCc2c[nH]c3ccc(Cl)cc23)C1 (centres undefined) | 65.0* | 1.4
O=C(c1cc(C2CC2)n(C2CCS(=O)(=O)C2)n1)N1CCN(c2cccc(Cl)c2)CC1 (centres undefined) | 84.3* | -3.3
CC(C)(C)C1=CC(=NS(=O)(=O)c2ccc(F)cc2)C=C(C(C)(C)C)C1=O | 1.0 | -5.7
CNC(=O)N1CCCC(c2cccc(C(=O)N3CCCCCC3)c2)C1 (centres undefined) | 7.2 | -6.5
COc1cc([N+](=O)[O-])ccc1NC(=O)c1ccc(C)cc1Cl | 0.5 | -3.7
O=C(Nc1ccccc1)N1CCc2[nH]cnc2C1c1ccccc1 (centres undefined) | 14.8 | -0.1
CN(Cc1ccc(Cl)nc1)C(=O)c1nsc(Cl)c1Cl | -4.0 | -3.6
N#CC1=C(N)N(c2ccccc2)C2=C(C(=O)CCC2)C1c1ccsc1 (centres undefined) | 0.0 | -5.6
O=C(Nc1cccnc1)c1cc(S(=O)(=O)N2CCCCC2)ccc1Cl | -4.0 | -6.7
COc1ccc(C2C=C(c3cccs3)Nc3ncnn32)cc1OC (centres undefined) | 6.0 | -2.6
CC(C)n1cc2cc(C(=O)N3CCN(Cc4cccc(F)c4)CC3)sc2c1 | 70.9* | 2.8
CCN1CCN(C(=O)C2CCN(c3cnn(Cc4ccccc4)c(=O)c3)CC2)CC1 | 7.3 | -4.2
COc1ccc(CNS(=O)(=O)c2ccc(F)c(C(=O)Nc3ccc(Cl)cc3)c2)cc1 | -3.0 | 31.4
Clc1nc(NCCN2CCOCC2)nc(NCc2ccccc2)n1 | -6.0 | -0.9
SMILES | mHTT-CaM PPI inh | Pf apPOL inh
COc1ccc(OC)c(NC(=O)Cc2ccc(OC)c(OC)c2)c1 | 9.5 | 85.5*
COc1cc(/C=C/c2ccc3cccc(O)c3n2)c(Cl)cc1O | 63.2* | -5.5
CN(CC(=O)NC1CCCCCC1)S(=O)(=O)c1ccc2[nH]c3c(c2c1)CCCC3 | 58.5* | -1.1
Fc1ccc(C2Nc3cccc4cccc(c34)N2)cc1 | 52.1* | x
Cc1ccc(CC(=O)N2CCc3c(c(C(=O)NCc4ccc(Cl)cc4)nn3C)C2)cc1 | 78.5* | -6.0
COc1ccc(NC(=O)C2CCN(C(=O)c3ccc(F)cc3)CC2)c(OC)c1 | 3.2 | 3.3
CC(C)n1cc2cc(C(=O)N3CCN(Cc4ccccc4F)CC3)sc2c1 | 60.0* | 3.3
COc1ccc(NC(=O)Cn2c(-c3ccccc3F)nc3ccccc3c2=O)cc1OC | 1.0 | -0.6
Cc1oc2ccn(Cc3ccc(F)cc3)c(=O)c2c1C(=O)N1CCN(C(C)C)CC1 | -4.9 | -4.5
CCN(CC)c1ccc(/C=C2\N=C(c3cc(OC)c(OC)c(OC)c3)OC2=O)cc1 | -8.0 | -1.1
O=C(CCc1c[nH]c2ccccc12)N1CCc2c(nc3cc(-c4ccccc4)[nH]n3c2=O)C1 | 7.5 | 9.6
CCC(=O)N1CCc2c(c(COCc3ccc(Cl)cc3)nn2C)C1 | 52.2* | -14.5
CCc1noc(-c2cccnc2N2CCCN(C(=O)CCc3ccccc3OC)CC2)n1 | 0.4 | -6.6
Cc1cc(=O)n(CC(=O)Nc2ccc(Cl)cc2)c(N2CCCC2)n1 | 57.5* | -1.1
Cc1csc(-c2ccc(CNC(=O)c3cccnc3)cc2)n1 | -1.0 | -2.3
CCc1ccc(NC(=O)c2cc3c(CO)cnc(C)c3oc2=Nc2ccc(OC)cc2OC)cc1 | 4.0 | 56.8*
C1CCN(C2CCN(C3CC4CCC3C4)CC2)CC1 (centres undefined) | -7.3 | -4.3
COc1ccccc1N1CCN2c3ccccc3CC(C(=O)NC3CC3)C2C1 (centres undefined) | -0.2 | -1.0
Cc1ccn2c(NC(=O)CC(C)C)c(-c3ccccc3C)nc2c1 | 2.7 | 0.2
CNC(=O)N1CCC(c2nc3ccncc3n2CCOC)C1 (centres undefined) | -4.1 | -5.5
COc1ccc(Cl)cc1C(=O)NCCn1ncc2c(NC(C)C)nc(SC)nc21 | 23.3 | -1.9
Cc1c(OCc2ccc(C(=O)O)o2)ccc2c3c(c(=O)oc12)CCCC3 | 9.0 | 5.8
CCC(=O)Nc1ccc(NC(=O)COc2ccc(I)cc2)cc1 | -0.8 | -4.2
COc1cccc(CN2CCc3nc(N4CCN(C)CC4)ncc3C2)c1 | 28.6 | -3.0
CC(C)C(C(=O)O)N1C(=O)C(=Cc2cccc(Br)c2)SC1=S (centres undefined) | 58.8* | -30.9
SMILES | mHTT-CaM PPI inh | Pf apPOL inh
COc1ccccc1CNc1ccc2c(c1)ncn2-c1ccccc1OC | 62.0* | 0.6
COc1cccc(/C=C2/SC(N3CCN(C)CC3)=NC2=O)c1OC | -1.0 | -3.8
O=C(c1ccsc1)N1CCCN(C2CCN(Cc3ccc(F)cc3)C2=O)CC1 (centres undefined) | 18.7 | -1.3
Cc1ccc(N2NC(=O)/C(=C\c3ccc(Cl)cc3Cl)C2=O)cc1Cl | 90.0* | 3.6
COc1cccc(-c2noc(C3CCCN3C(=O)Nc3ccc(OC)cc3OC)n2)c1 (centres undefined) | 16.7 | -0.2
COc1ccccc1CNc1nc(C)nc2sc(C)c(C)c12 | 6.0 | -2.8
CC(C)(C)n1nc2c(c1NC(=O)c1cccc(Br)c1)CSC2 | 53.0* | 2.8
Cc1cccc(CNC(=O)c2nn(C)c3c2CN(C(=O)Cc2ccccc2)CC3)c1 | 63.5* | 11.1
O=C(Nc1nccn(-c2ccc(Br)cc2)c1=O)c1cccc(F)c1 | 0.4 | -0.6
N#Cc1ccc(-c2ccccc2)[nH]c1=O | 4.0 | -7.9
Cn1c2c(c(=O)[nH]c1=O)C(c1ccc(O)cc1)C1=C(N2)c2ccccc2C1=O (centres undefined) | 19.0 | 8.7
COCC(=O)N1CCc2c(c(C(=O)NCc3ccc(F)cc3)nn2C)C1 | -2.1 | -8.8
CCCCC#Cc1ccc(C(=O)O)o1 | x | 13.9
CC(Oc1ccccc1)C(=O)NCCc1ccc(S(N)(=O)=O)cc1 (centres undefined) | 25.2 | 86.4*
Cc1ccc(C(=O)N2Cc3ccccc3CC2C(=O)O)cc1 (centres undefined) | 53.0* | -0.6
CC(C(=O)NCCc1ccco1)C1CCN(S(=O)(=O)c2ccc(Cl)s2)CC1 (centres undefined) | 10.4 | -2.8
CCC(=O)Nc1ccc(NC(=O)c2ccc(-c3ccccc3)cc2)cc1 | 4.9 | 0.2

High-throughput results deposited in PubChem BioAssay by University of Kansas High Throughput Screening Laboratory.
